Test results as given in the supplement of paper PMC3334620.
In all, about 33,000 sequences were measured (“E-score (-0.5 to 0.5)”: median about -0.043, highest 2% from about 0.37 on). Shown is part of a subset that was picked to be rich in the highest values.

biological target: T1, Upc2 (UniProt Q12151); assay: PBM E-score (8-mer binding enrichment) (E-score (-0.5 to 0.5)); higher = stronger / more preferred TF binding; details: protein concentration: 200 nM; construct: GST-full length
T1 sequence: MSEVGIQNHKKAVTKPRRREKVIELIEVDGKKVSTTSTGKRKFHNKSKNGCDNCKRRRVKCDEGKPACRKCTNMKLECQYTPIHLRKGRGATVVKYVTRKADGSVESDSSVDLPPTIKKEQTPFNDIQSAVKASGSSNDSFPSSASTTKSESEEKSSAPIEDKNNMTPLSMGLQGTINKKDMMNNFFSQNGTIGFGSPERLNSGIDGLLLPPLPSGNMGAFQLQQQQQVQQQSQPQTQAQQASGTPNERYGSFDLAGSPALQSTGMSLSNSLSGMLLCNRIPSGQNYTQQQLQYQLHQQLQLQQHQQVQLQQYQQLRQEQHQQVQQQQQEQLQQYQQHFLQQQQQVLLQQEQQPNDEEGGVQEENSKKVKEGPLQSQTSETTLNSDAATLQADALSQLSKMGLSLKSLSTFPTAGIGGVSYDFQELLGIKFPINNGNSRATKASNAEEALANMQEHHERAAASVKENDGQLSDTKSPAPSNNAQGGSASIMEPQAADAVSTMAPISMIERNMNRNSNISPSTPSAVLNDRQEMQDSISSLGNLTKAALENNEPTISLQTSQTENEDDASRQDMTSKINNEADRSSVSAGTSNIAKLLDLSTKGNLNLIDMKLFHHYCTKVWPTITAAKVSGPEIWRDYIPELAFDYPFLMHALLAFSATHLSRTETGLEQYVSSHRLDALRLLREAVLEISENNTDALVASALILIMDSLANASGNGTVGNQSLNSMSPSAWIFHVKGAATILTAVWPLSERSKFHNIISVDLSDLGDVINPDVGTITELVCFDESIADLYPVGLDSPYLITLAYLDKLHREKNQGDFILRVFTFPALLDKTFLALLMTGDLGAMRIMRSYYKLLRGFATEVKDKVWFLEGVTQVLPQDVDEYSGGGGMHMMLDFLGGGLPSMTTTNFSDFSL
Experimental: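 Universal 'all 10-mer' protein binding microarrays (Agilent AMADID 015681) probed with GST-tagged S. cerevisiae TFs (full-length or DBD) made by in vitro transcription/translation (PURExpress), about 100-200 nM. Bound TF was detected with fluorescent anti-GST. Each ungapped 8-mer (which stands for itself and its reverse complement) is scored by the PBM enrichment score (E-score), a modified Wilcoxon-Mann-Whitney statistic from -0.5 to +0.5, computed with the Universal PBM Analysis Suite. Scale: above 0.35 generally sequence-specific binding.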

Sequence | PBM E-score
AGGGTGAC | -0.128
ACCGAATA | 0.0988
AATTCGTG | -0.0513
ATCTATAC | 0.287
GGTATGAA | 0.0119
GGTATAGA | 0.111
ATATACGC | 0.387
AGAACACC | -0.039
GGCGTACA | 0.269
TTACGAAA | 0.41
CACACGAG | 0.155
ACGATCGG | 0.295
GTCTCGGA | 0.162
ACGTATCG | 0.22
CAGGACGG | -0.164
CCGACGCG | 0.16
ATCAATCA | 0.0322
AGCGATCA | 0.11
ACCCGTCA | -0.119
ACTGACTC | -0.192
GTGAACTA | 0.142
AGTTCCAG | -0.188

Sequence | PBM E-score
ATGAGATG | -0.243
AAAATAGG | -0.0506
ACGACTCT | 0.319
CGACGATA | 0.169
AACTATCA | 0.134
ATGACTAC | 0.0234
CATACCGC | 0.00223
GGTACAAA | 0.0128
ACTGCGCC | -0.147
AACGACTG | 0.389
TGTAAAAA | -0.0321
AATTCGTA | 0.433
AAAGCATG | -0.169
CTCGCTGA | -0.136
AGTCTATA | 0.0445
CCATACGC | 0.322
GCCCCAGA | -0.09
AGCAAGTC | -0.148
ATGAACGG | 0.261
CACCGTAG | 0.0923
GGATCGTA | 0.422
AAGGTGGC | -0.0337

Sequence | PBM E-score
AGCCGTAT | 0.378
AATACGTC | 0.0421
CATTGGTA | -0.184
CCGGTGCA | -0.153
ATCTTCCG | 0.168
CGTCGTTC | 0.464
AGGAGCCG | -0.224
AGTGTCAG | -0.0575
CCGAGCGA | 0.193
CGTTTATA | 0.45
CCTTTACC | -0.191
CTCTTCCA | -0.0797
CACGATCA | -0.0545
ACGAACGC | 0.323
AAACGGCG | 0.401
CACGAAGG | 0.00451
AGAACGTC | -0.066
GGGAGGAA | -0.119
CGGATACC | 0.0516
AATCGTAC | 0.43
ACGACAGC | 0.336
CTCGTACA | 0.489

Sequence | PBM E-score
CCTCGTAC | 0.477
AATTGAGC | -0.0691
GATACGAA | 0.454
GTGTACGA | 0.479
CTCGTATC | 0.473
AAGATGGG | -0.219
AACACTGA | 0.0163
CGTAACGC | 0.324
TGACGAAA | 0.00712
CGTTAAGA | 0.341
GACGAAAC | 0.251
CGTACCAA | 0.392
ATAAGTCC | -0.0003
TGTACGAA | 0.479
GACTTAAC | 0.00959
CACGAACG | 0.343
CTACCACA | -0.234
AGAGGCCT | -0.0685
AGAGCATG | -0.17
CATGTACG | 0.409
GCGTTTGA | 0.151
AGACGGCA | -0.162

Sequence | PBM E-score
ACTTATCG | 0.00736
AATACGGC | 0.291
GCGAGGCC | 0.2
TAACTCAA | -0.0155
CCGTTTAA | 0.466
AGACGATG | 0.0313
ACCCGTAT | 0.396
GCCACAGA | -0.149
GGCAACAA | 0.0296
GCTGAGAC | -0.203
CGGACGAC | -0.21
AGTGTACG | 0.417
ATTGTTGG | -0.153
AGGAACGA | 0.449
GGTATATA | 0.152
CGGTACAA | 0.222
GAATACGC | 0.175
ACGAACGT | 0.32
AGAGAATG | 0.0339
AGGATGGG | 0.00396
ACCGAGGT | 0.169
TCTCACCA | -0.14
